According to PubChem BioAssay (EPA / NIEHS):
Active and inactive are the calls of the source. How the source made its calls: active means hit-call score of the fitted dose curve at least 0.9, where 1 is the maximum; inactive means score below 0.9.

Experiment: UKN2_HCS_IMR90_neural_migration: University of Konstanz (UKN) Leist Lab Neural Crest Cell Migration Assay in human induced IMR90 Pluripotent Stem Cells (UKN2) (AID 2284204)
Conditions: actives raise or lower the signal
Outline: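 Stopper-exclusion migration (cMINC), human iPSC-derived neural crest cells; N2-S + EGF/FGF; compound added 24 h post-stopper removal, 24 h exposure. Readout: calcein-AM/Hoechst 30 min, HCS fluorescence imaging; bidirectional fitting, DMSO baseline.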

Structure (SMILES) | AC50 | outcome
S=C([S-])NCCNC(=S)[S-].[Mn+2] | 14.2 µM (active) | –
CCCN(CCC)C(=O)SCC | – | inactive
Cc1nn(C)c(Oc2ccccc2)c1C=NOCc1ccc(C(=O)OC(C)(C)C)cc1 | 6.55 µM (active) | –
C#CCOC(=O)[C@@H](C)Oc1ccc(Oc2ncc(Cl)cc2F)cc1 | – | inactive
CCN(CC)C(=O)c1cccc(C)c1 | – | inactive

Experiment: IUF_NPC1b_proliferation_BrdU_72hr: Leibniz Research Institute for Environmental Medicine (IUF) 72-hour Neural Progenitor Cell Bromodeoxyuridine (BrdU) Proliferation Assay (NPC1b) (AID 2284207)
Conditions: not given
Outline: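 Luminescent BrdU ELISA measured DNA synthesis during the last 16 h of a 72 h exposure of primary human neural progenitor spheres grown with EGF and FGF. Signal was fitted relative to DMSO controls.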

Structure (SMILES) | outcome | AC50
S=C([S-])NCCNC(=S)[S-].[Mn+2] | inactive | –
CCCN(CCC)C(=O)SCC | inactive | –
Cc1nn(C)c(Oc2ccccc2)c1C=NOCc1ccc(C(=O)OC(C)(C)C)cc1 | – | 5.15 µM (active)
S=C(S)NCCNC(=S)S.[Mn+2].[S-]C([S-])=NCCN=C([S-])[S-].[Zn+2] | inactive | –
O=C(O)c1ccccc1 | inactive | –
CSC(=O)c1cccc2nnsc12 | – | 0.796 µM (active)
C#CCOC(=O)[C@@H](C)Oc1ccc(Oc2ncc(Cl)cc2F)cc1 | inactive | –
CC(C)(c1ccc(O)cc1)c1ccc(O)cc1 | – | 4.92 µM (active)
CCN(CC)C(=O)c1cccc(C)c1 | – | 92.7 µM (active)
